Results on 47 compounds are retold here after PubChem BioAssay AID1851 (National Center for Advancing Translational Sciences (NCATS), 2009).

As a reminder, the AC50 is the concentration at which the activity in the assay is half-maximal.

About 5,700 (36%) of roughly 16,000 compounds were called active. Not shown: some 24% with an inconclusive outcome. Calls come from the whole dose curve; as a rule, active = well fitted curve in the direction sought with a large enough effect; inconclusive = small, poorly fitted or top-dose-only effect, or effect the other way; inactive = no such curve, though single readings can be large or run the other way. Some of the results follow.
% is set by controls: 0 for no effect and ±100 for the full control effect.

In the assay the target is Cytochrome P450 1A2 (Homo sapiens) (UniProt P05177). Description: Cytochrome panel assay with activity outcomes. The conditions noted are these: recombinant CYP, pro-luciferin dealkylation, luminescence, p450-cyp1a2; series mostly up to 57.1 µM; activity, negative = inhibition: at the top concentration.
Sequence of Cytochrome P450 1A2 (Homo sapiens) (P05177 whole entry, looked up): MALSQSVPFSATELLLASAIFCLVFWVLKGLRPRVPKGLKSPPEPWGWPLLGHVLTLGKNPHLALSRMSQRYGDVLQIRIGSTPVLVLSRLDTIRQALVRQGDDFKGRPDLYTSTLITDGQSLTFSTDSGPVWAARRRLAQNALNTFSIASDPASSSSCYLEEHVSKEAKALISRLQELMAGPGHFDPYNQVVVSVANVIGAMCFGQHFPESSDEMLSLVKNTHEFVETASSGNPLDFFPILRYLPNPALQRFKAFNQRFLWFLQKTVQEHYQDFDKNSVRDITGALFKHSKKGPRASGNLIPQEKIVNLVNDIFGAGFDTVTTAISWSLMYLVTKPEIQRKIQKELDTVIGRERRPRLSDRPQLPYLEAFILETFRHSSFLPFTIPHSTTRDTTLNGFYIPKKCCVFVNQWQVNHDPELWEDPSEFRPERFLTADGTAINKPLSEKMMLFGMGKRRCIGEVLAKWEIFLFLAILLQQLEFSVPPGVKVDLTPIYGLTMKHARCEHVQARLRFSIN
Consider `CC(C)C(=O)N[C@@H]1CCCN1C(=O)/C=C\c1ccccc1`, for which the “activity, negative = inhibition” value was 0.0238% [at 11.4 µM] (inactive).

On to `COc1cccc(-c2nc(Nc3ccncc3)c3ccccc3n2)c1`, for which the AC50 is 794 nM (active).

For the compound `CCOC(=O)c1c(C)nc2sc3c(=O)n(-c4ccc(OC)cc4)nnc3c2c1-c1ccc(OC)cc1`, the “activity, negative = inhibition” value was 10.4% (inactive).

`CC(=O)NS(=O)(=O)c1ccc(NC(=O)NC2CCCCC2)cc1`: the “activity, negative = inhibition” value was -8.66% (inactive).

For the compound `CC(=O)Nc1ccc(Sc2ncccc2C(=O)Nc2ccc(F)cc2)cn1`, the “activity, negative = inhibition” value is 4.19% (inactive).

`CN1CC(c2ccccn2)C2(SC(=S)N(Cc3ccccc3)C2=O)C12C(=O)Nc1ccccc12` (configuration not stated): the concentration at half-maximal activity (AC50) was 17800 nM (active).

On to `Cc1cc2cc3c(C)cc(=O)oc3c(C)c2o1`, for which the half-maximal activity concentration (AC50) was 1000 nM (active).

As for `COc1ccc(/C=N/NC(=O)c2cccc([N+](=O)[O-])c2)cc1OS(=O)(=O)c1ccc(C)cc1`, the “activity, negative = inhibition” value is -9.99% (inactive).

As to `Cc1cc2c(s1)CCCCC(=O)N2`, the “activity, negative = inhibition” value is -20.4% (inactive).

Take `Cc1ccc(C)c(Cn2c(C(=O)OC(C)C)cc3c2ccn3C)c1`: the AC50 was 12600 nM (active).

With `CC(C)NC(=O)N1CC[C@@]2(CCCN(C(=O)c3cccc(F)c3)C2)C1`, the AC50 result is “inactive”.

`CCOc1ccc(C(=O)CN2CCN(S(=O)(=O)c3ccc(F)cc3)CC2)cc1`: the AC50 is 20000 nM (active).

For `COc1ccc(CNC(=O)Cc2csc(Nc3nc(=S)[nH]c4ccccc34)n2)cc1`, the AC50 is 4470 nM (active).

Turning to `CCOC(=O)CCN1C(=O)[C@H]2[C@H]3[C@H](O)[C@H](O)C/C(=N/OCC(C)C)[C@@H]3CC[C@@H]2C1=O`, the activity, negative = inhibition is -8.45% [at 11.4 µM] (inactive).

Regarding `c1csc(CNc2nc(-c3ccoc3)nc3ccccc23)c1`, the AC50 was 316 nM (active).

For the compound `COC(=O)[C@@]1(Cc2ccc(F)cc2)[C@H]2c3cc(C(=O)N4CCCC4)n(CCCNc4ncc(C(F)(F)F)cc4Cl)c3C[C@H]2CN1C(=O)c1ccccc1`, the “activity, negative = inhibition” value is -11.6% (inactive).

For the compound `Cc1cccc(-c2c3c(=O)n(C)c(=O)n(C)c3cn2C2CCCCC2)c1`, the “activity, negative = inhibition” value is -28.2% (inactive).

As for `COc1ccc2c3c([nH]c2c1)[C@H]1C[C@@H]2[C@@H](C[C@@H](O)[C@H](OC)[C@H]2C(=O)O)CN1CC3`, the activity, negative = inhibition was -1.02% [at 11.4 µM] (inactive).

Turning to `COc1cc(OC)c(NC(=S)Nc2cccc(C(C)=O)c2)cc1Cl`, the concentration at half-maximal activity (AC50) is 6310 nM (active).

With `CC(C)(C)NC[C@@H](O)c1ccc(O)c(CO)n1`, the activity, negative = inhibition is 10.1% [at 2.29 µM] (inactive).

As for `C/C(=N\NC(=S)Nc1ccc(F)cc1)C1CC1`, the half-maximal activity concentration (AC50) is 1780 nM (active).

For `CCN1CCN(c2nc(C)c3c(n2)CCCC3=O)CC1`, the half-maximal activity concentration (AC50) was 2240 nM (active).

Consider `CCCCN1C(=O)CN(CCc2ccccc2)C(=O)C1c1ccc(OC)cc1` (configuration not stated), for which the “activity, negative = inhibition” value is -13.8% (inactive).

Take `CCOc1ccc(N2C(=O)/C(=C/c3cccs3)N(CC(=O)OC)C2=S)cc1`: the “activity, negative = inhibition” value was -12.2% (inactive).

As for `COc1ccc(NC(=O)c2ccc3c(=O)n(Cc4ccco4)c(=S)[nH]c3c2)c(OC)c1`, the concentration at half-maximal activity (AC50) is 794 nM (active).

As for `COc1cccc(-c2cncnc2N(C)Cc2ccco2)c1`, the AC50 was 10000 nM (active).

Consider `COc1ccc2c3c([nH]c2c1)[C@@H]1C[C@@H]2[C@@H](C[C@H](O)[C@H](OC)[C@H]2C(=O)O)CN1CC3`, for which the activity, negative = inhibition is -3.07% [at 25.6 µM] (inactive).

On to `CS(=O)(=O)Nc1cccc(-c2nc(NCc3ccccc3)c3ccccc3n2)c1`, for which the half-maximal activity concentration (AC50) was 2510 nM (active).

`CCNc1ncc2ncc(=O)n(C3CC3)c2n1`: the half-maximal activity concentration (AC50) is 3160 nM (active).

As to `COc1ccccc1-c1cc(Nc2ccn[nH]2)ncn1`, the AC50 was 631 nM (active).

Regarding `CCOC(=O)C1CCN(c2c(NCc3ccc(C(=O)NCCC(C)C)cc3)c(=O)c2=O)CC1`, the “activity, negative = inhibition” value was -20.9% (inactive).

For `COc1ccc(/C=N/NC(=O)CCc2ccccc2)cc1O`, the AC50 was 25100 nM (active).

As for `CO[C@@H]1COC(=O)[C@H]2CCCN2C(=O)[C@@H](C)COC(=O)C/C=C\[C@H]1C`, the “activity, negative = inhibition” value was 1.25% [at 11.4 µM] (inactive).

Regarding `Cc1ccc(SCCCn2cnc3ccccc3c2=O)cc1`, the half-maximal activity concentration (AC50) was 3160 nM (active).

On to `CO[C@H]1COC(=O)[C@H](C)NC(=O)C/C=C\[C@@H](C)[C@H](OC)COC(=O)[C@@H](OCc2ccccc2)/C=C\[C@@H]1C`, for which the activity, negative = inhibition was -11.8% [at 11.4 µM] (inactive).

Take `COC(=O)C/C=C\[C@@H](C)[C@@H](/C=N\O[C@@H](C)CN1CCCc2nc(C)c(C)cc21)OC`: the activity, negative = inhibition is -0.522% [at 11.4 µM] (inactive).

For the compound `Cn1cccc1C(=O)N1CCC[C@@]2(CCN(c3ccccc3)C2)C1`, the AC50 was 12600 nM (active).

In the case of `COc1ccccc1Nc1nc(-c2sc(NC(=O)c3ccccc3)nc2C)cs1`, the “activity, negative = inhibition” value was -22.6% (inactive).

As to `CN1CCN(c2ncc3nc(-c4cn(C)c5ccccc45)c(=O)n(CCC#N)c3n2)CC1`, the concentration at half-maximal activity (AC50) was 15800 nM (active).

Turning to `O=C1c2ccccc2C(=O)N1CCCSc1ccccc1`, the AC50 was 1000 nM (active).

On to `COc1ccc(N2CCN(CCNC(=O)C3CCN(S(=O)(=O)c4cccs4)CC3)CC2)cc1`, for which the “activity, negative = inhibition” value is -8.48% (inactive).

As to `COn1c(SCc2cccc(Cl)c2)nc2ccccc2c1=O`, the concentration at half-maximal activity (AC50) was 1260 nM (active).

On to `CCn1c2ccccc2c2cc(NS(=O)(=O)c3ccccc3C)ccc21`, for which the half-maximal activity concentration (AC50) is 3160 nM (active).

Regarding `O=C(c1cccc(F)c1)N1CCC2(CC1)CCN(c1ccc(-c3ccccc3)cc1)CC2`, the “activity, negative = inhibition” value was 7.54% (inactive).

In the case of `Nc1[nH]c(=O)nc2c1ncn2[C@H]1O[C@@H](CO)[C@@H](O)[C@@H]1O`, the “activity, negative = inhibition” value was -0.635% [at 11.4 µM] (inactive).

For `COC(=O)N1CCC2(CCN(C(=O)Nc3cccc(F)c3)CC2)CC1`, the AC50 was 12600 nM (active).

With `N#CC(C#N)=NNc1ccc2cn[nH]c2c1`, the concentration at half-maximal activity (AC50) is 1260 nM (active).
